This is an account of results in PubChem BioAssay AID1259421 (Broad Institute, 2018).

Several values for one entry are separate records, joined by “and”; a condition that tells them apart may be missing. Identical values can stand only once. Hit rate of the full screen: of about 6,400 compounds, about 610 (9.5%) were called active. Cut-off read from the data, not from the text of the source: active = activity change below about -70%; inconclusive = no clear call, values can overlap the other calls; inactive = above that. Many of the other results were omitted from the sample, so actives are more common in it than they were. A structure can be active in one record and inactive in another.

The test is described as follows: T. gondii ME49Luc in HeLa cells, luciferase assay, 72 h, no IFN-y (AID 1259421). Particulars: stronger effect = lower value, concentration not given here.
As to `C=C(C)[C@@H]1[C@H]2OC(=O)[C@H]1[C@]1(O)C[C@H]3O[C@]34C(=O)O[C@H]2[C@]14C`, the activity change, negative = inhibition was 2.63% (inactive).
For `Fc1ccc(C(OCCN2CCN(CCCc3ccccc3)CC2)c2ccc(F)cc2)cc1`, the activity change, negative = inhibition was -67.4% (inactive) and 5.82% (inactive).
Consider `CCN1CC2(COC(=O)c3ccccc3N3C(=O)CC(C)C3=O)CCC(OC)C34C5CC6C(OC)CC(O)(C5C6OC)C(O)(C(OC)C23)C14` (centres undefined), for which the activity change, negative = inhibition was 4.55% (inactive).
For the molecule `CSCCC(NC(=O)C(Cc1ccccc1)NC(=O)CNC(=O)CNC(=O)C(N)Cc1ccc(O)cc1)C(=O)O` (centres undefined), the activity change, negative = inhibition is 10.2% (inactive).
As to `C[C@H](N)Cc1ccccc1`, the activity change, negative = inhibition was 4.68% (inactive).
As for `C[C@]12CCC(=O)C=C1CCC1C2CC[C@@]2(C)C1CC[C@H]2O` (some centres undefined), the activity change, negative = inhibition was 2.85% (inactive).
As for `C#Cc1cccc2c1c(C(=O)c1ccc(Cn3c(C)nc4cnccc43)c(F)c1)cn2C(=O)N(C)C`, the figure is -7.53% (inactive).
Consider `CN1CCC2=C(C1)c1ccccc1Cc1ccccc12`, for which the activity change, negative = inhibition was 3.96% (inactive).
For the molecule `C=CCN1CC[C@]2(C)c3cc(O)ccc3CC1[C@@H]2C`, the activity change, negative = inhibition was 17.7% (inactive).
On to `CCCC1CC2=CC(=O)CCC2(C)C2CCC3(C)C(CCC3(O)CCC(=O)O)C12` (centres undefined), for which the activity change, negative = inhibition is 13% (inactive).
In the case of `O=C1NC(=S)NC(=O)C1C(=O)Nc1ccccc1`, the activity change, negative = inhibition is 57.2% (inactive).
Consider `COc1cc([C@@H]2c3cc4c(cc3[C@@H](O)C3COC(=O)C32)OCO4)cc(OC)c1O` (some centres undefined), for which the activity change, negative = inhibition was -8.26% (inactive).
For the molecule `CCCCCCC(=O)O[C@H]1CC[C@H]2[C@@H]3CCC4=CC(=O)CC[C@]4(C)[C@H]3CC[C@]12C`, the activity change, negative = inhibition was -77% (active).
For `C[C@]12CCC3C(CC[C@]4(O)C[C@@H](O)CC[C@]34C=O)[C@@]1(O)CCC2C1=CC(=O)OC1` (some centres undefined), the activity change, negative = inhibition was -72.5% (active) and -88.8% (active).
Take `C#CC1(O)CCC2C3CCC4=CC(=O)CCC4(C)C3CCC21C` (centres undefined): the activity change, negative = inhibition was -6.31% (inactive) and -17.5% (inactive).
`Oc1ccc2c3c1OC1c4[nH]c5ccccc5c4CC4(O)C(C2)N(CC2CC2)CCC314` (centres undefined): the activity change, negative = inhibition was 6.33% (inactive).
As to `C[Se]C[C@H](N)C(=O)O`, the activity change, negative = inhibition was 10.4% (inactive).
Turning to `CCCCCCCCCCCCC/C=C/[C@@H](O)[C@@H](N)COP(=O)(O)OCC[N+](C)(C)C`, the activity change, negative = inhibition was -1.29% (inactive).
The figure for `CO[C@H]1CCC(O[C@H]2CC([C@]3(C)CC[C@]4(C[C@H](O)[C@@H](C)[C@@H]([C@@H](C)/C=C(\C)C(=O)[C@H](C)C[C@H](C)C(=O)O)O4)O3)O[C@]3(O[C@@H](C4O[C@@](O)(CO)[C@H](C)C[C@@H]4C)C[C@@H]3C)[C@@H]2C)O[C@@H]1C` (some centres undefined) is -83.8% (active); for `CO[C@@H]1C(O)[C@H](O[C@H]2CC[C@@]3(C=O)[C@H](CC[C@@H]4[C@@H]3CC[C@]3(C)[C@@H](C5=CC(=O)OC5)CC[C@]43O)C2)OC(C)[C@@H]1O` (some centres undefined) it is -73.9% (active).
As to `C(=C\c1ccccc1)/CN1CCN(CCOC(c2ccccc2)c2ccccc2)CC1`, the activity change, negative = inhibition was -4.36% (inactive) and -26.8% (inactive) and -5.08% (inactive).
Regarding `N#Cc1nn(-c2c(Cl)cc(C(F)(F)F)cc2Cl)c(N)c1S(=O)C(F)(F)F` (centres undefined), the activity change, negative = inhibition is 13.6% (inactive) and 5.34% (inactive).
The figure for `CN1C2CCC1CC(OC(c1ccccc1)c1ccccc1N)C2` (centres undefined) is 16.3% (inactive); for `NC(=O)CN1C[C@H](O)CC1=O` it is -40.7% (inactive).
Take `C[C@]12CC/C(=N\OCCN)C[C@@H]1C(=O)C[C@@H]1[C@@H]2CC[C@]2(C)C(=O)CC[C@@H]12`: the activity change, negative = inhibition is 14.1% (inactive).
For `Cc1ccccc1-n1c(CF)nc2ccc(N)cc2c1=O`, the activity change, negative = inhibition was 11.5% (inactive).
On to `Fc1ccc(C(OCCN2CCN(C/C=C/c3ccccc3)CC2)c2ccc(F)cc2)cc1`, for which the activity change, negative = inhibition was -83.2% (active) and -79.9% (active).
Consider `Cl/C=C\C[N+]12CN3CN(CN(C3)C1)C2`, for which the activity change, negative = inhibition was 5.98% (inactive).
For `CN1C(=O)C(O)N=C(c2ccccc2)c2cc(Cl)ccc21` (centres undefined), the activity change, negative = inhibition was 18.5% (inactive).
In the case of `Cc1nnc2n1-c1sc(CCC(=O)N3CCOCC3)cc1C(c1ccccc1Cl)=NC2`, the activity change, negative = inhibition was 10% (inactive) and 7.36% (inactive).
On to `C=CC[C@@]1(O)CC[C@H]2[C@@H]3CCC4=CC(=O)CCC4=C3C=C[C@@]21C`, for which the activity change, negative = inhibition is 9.86% (inactive).
Regarding `CC(C)(C)[C@]1(O)C[C@@H]2OC(=O)C[C@@]23C(=O)O[C@@H]2OC(=O)[C@H](O)C213` (some centres undefined), the activity change, negative = inhibition is 7.37% (inactive).
Take `Fc1cc(F)c2c(c1)[C@H]1C=CC[C@H]1C(c1cccnc1)N2` (some centres undefined): the activity change, negative = inhibition was -75.5% (active).
On to `C[C@H](N)Cn1ccc2cc(F)c(Cl)cc21`, for which the activity change, negative = inhibition was 7.22% (inactive).
Turning to `C1CN2CCC1CC2`, the activity change, negative = inhibition is 14.5% (inactive).
The figure for `Oc1c(I)cc(I)cc1I` is 3.61% (inactive).
The figure for `CCCC(C)C1(CC)C(=O)NC(=O)NC1=O` (centres undefined) is 19.8% (inactive); for `CNCC(O)c1ccc(O)cc1` (centres undefined) it is 3.63% (inactive) and 14.9% (inactive).
Turning to `CCC(Oc1ccc(Cl)cc1)C(=O)OC1CC2CCC(C1)N2C` (centres undefined), the activity change, negative = inhibition is -2.85% (inactive) and -12.4% (inactive).
As to `c1ccc2c(c1)[I+]c1ccccc1-2`, the activity change, negative = inhibition was -67.1% (inactive) and -88.6% (active).
For `C[C@H](Cc1ccc(OCC(=O)O)cc1)NC[C@H](O)c1cccc(Cl)c1`, the activity change, negative = inhibition is 4.02% (inactive) and 20.9% (inactive).
For `c1ccc2c(c1)sc1ccccc12`, the activity change, negative = inhibition is -5.87% (inactive).
As for `C[C@]12CCC(=O)C=C1CCC1C2CC[C@@]2(C)C1CC[C@@H]2O` (some centres undefined), the activity change, negative = inhibition was -78.3% (active) and -86.2% (active).
Consider `C[C@]12CCC(=O)C(=O)C1CC[C@@H]1[C@@H]2CC[C@]2(C)C(=O)CC[C@@H]12` (some centres undefined), for which the activity change, negative = inhibition was 1.31% (inactive).
